Screening data: PubChem BioAssay, National Center for Advancing Translational Sciences (NCATS)
Only some compounds are listed: those with a hit (about 7.9% of all), similar ones and a draw of the others.
MARV entry inh: qHTS for inhibitors of binding or entry into cells for Marburg Virus; AID 540276, 2011; Marburg virus pseudotyped entry inhibition, cell reporter; Potency, µM (top dose mostly 37.8 µM), usual class: inhibitors; hit rate 1.8% among 300,000; calls by dose curve; tested in HEK293 cells
HCV inh: qHTS Assay for Inhibitors of Hepatitis C Virus (HCV); Huh7.5.1 HCVcc-Cre infection, luciferase reporter, 44 h; hit rate 3.4% among 340,000; Potency, µM (top dose mostly 41.8 µM), hits mostly inhibitors; active means well fitted inhibition curve with a large enough effect; inconclusive means small, poorly fitted or top-dose-only effect, or another doubt; inactive means no such curve, though single readings can be large or run the other way
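HCVcc-Cre virus at an moi near 0.5 was added right after compound to cells cultured 4 h from seeding (1,000 cells/well). Luciferase activity was determined 44 h later, 15 min after substrate addition at RT.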
HCMV antiviral: qHTS Assay for inhibitors of the human cytomegalovirus (HCMV); HFF cells, HCMV-luciferase reporter, 72 h; active compounds read low; activity change, negative = inhibition, % at 57.5 µM; hit rate 4.5% among 410,000; in the data active means activity change below about -60%; inconclusive means no clear call, values can overlap the other calls; inactive means above about -39%
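Human foreskin fibroblasts infected with luciferase-reporter HCMV at MOI 1 PFU/cell, compounds at two doses. Luciferase measured 72 h post infection; normalized to buffer-only basal and Salinomycin (10uM) controls.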
LASV entry inh: qHTS for Inhibitors of binding or entry into cells for Lassa Virus | Lassa virus pseudotype entry inhibition, cell reporter | Potency, µM (highest dose often 37.9 µM), most hits filed as inhibitors | AID 540256, 2011 | hit rate 1.2% among 300,000; calls by dose curve; tested in HEK293 cells; further: nearly all actives have a fitted effect of over 50% in size
FMDV antiviral: High Throughput Screening for Foot and Mouth Disease Virus Antivirals | FMDV antiviral cell-based qHTS | Potency, µM (titrated, usually from 57.9 µM), actives largely listed as inhibitors | hit rate 1.2% among 410,000; calls by dose curve; tested in HEK293T cells; further: read-out not given here; nearly all actives have a fitted effect of over 45% in size
Of the large screens only hits and unclear results are named; the others gave an inactive call; ! = not active in a repeat.

COC(=O)N/N=C(\C)c1ccc(OC(F)F)cc1	MARV entry inh inconclusive
CCOC(=O)N1CCN(C(=O)c2ccc3c(c2)sc2nc(-c4ccc(OC)cc4)cn23)CC1	MARV entry inh inconclusive, HCV inh 14.1µM! (no result: HCMV antiviral)
COCCNC(=O)CSc1nc2cc3c(cc2c(=O)n1CCCC(=O)NCCc1ccc(OC)c(OC)c1)OCO3	LASV entry inh inconclusive
C=CCN(CC=C)c1ncnc2[nH]ncc12	HCMV antiviral -86
COC(=O)c1cc(S(=O)(=O)Nc2cc(S(=O)(=O)N(C)C)ccc2C)oc1C	none
CCOc1ccc(Br)cc1S(=O)(=O)Nc1cccc(S(=O)(=O)N(C)c2ccccc2)c1	MARV entry inh 7.9µM
CCOC(=O)Nc1ccc2c(c1)C(=NNC(N)=S)c1ccccc1-2	MARV entry inh 12.6µM, HCV inh inconclusive, HCMV antiviral inconclusive, LASV entry inh inconclusive, FMDV antiviral inconclusive
COc1ccc2ccccc2c1-c1c(OC)ccc2ccccc12	LASV entry inh inconclusive (no result: HCV inh, HCMV antiviral, FMDV antiviral)
OCCN1CCN(C2Cc3cc(Cl)ccc3Sc3ccc(Cl)cc32)CC1 (stereo unspecified) (tested in a mixture with another compound)	MARV entry inh inconclusive, HCV inh inconclusive, LASV entry inh inconclusive (no result: HCMV antiviral)
COc1cc2c(cc1OC)[C@@H]1O[C@](c3ccsc3)(C2)Oc2c1c(=O)oc1ccc(F)cc21	none (no result: HCV inh, HCMV antiviral, LASV entry inh, FMDV antiviral)
O=C(CCc1ccc(S(=O)(=O)NC2CCCCC2)cc1)N(Cc1ccccc1)Cc1ccccc1	MARV entry inh 12.6µM, HCV inh inconclusive, HCMV antiviral inconclusive, LASV entry inh inconclusive
O=C1ON=C(c2ccc([N+](=O)[O-])cc2)/C1=C/c1ccccc1O	MARV entry inh inconclusive, FMDV antiviral inconclusive
COC(=O)[C@]1(Sc2ccc(C)cc2)CC(=O)N[C@@H]1c1ccccc1	none (no result: MARV entry inh, HCV inh, LASV entry inh)
COc1cc(/C=C/c2ccc3cccc(O)c3n2)cc(Br)c1OC	MARV entry inh inconclusive, HCV inh 11.2µM, HCMV antiviral inconclusive
CC1(C)CC(=O)C=C(N2CCNCC2)C1	none
COCCCNC(=O)c1cc2c(-c3cccc(OC)c3)nn(C)c2s1	MARV entry inh inconclusive, LASV entry inh inconclusive
O=C(Nc1ccc(Cc2ccncc2)cc1)C1CCC(N2C(=O)C3CC=CCC3C2=O)CC1 (stereo unspecified)	HCV inh inconclusive, HCMV antiviral inconclusive (no result: FMDV antiviral)
CCn1c(CNC(=O)c2ccc(OC)cc2)nnc1SCC(=O)Nc1ccc(OC)cc1	none (no result: HCV inh)
COC(=O)c1c(C(=O)OC)c2ccccn2c1C(=O)c1ccc([N+](=O)[O-])cc1	HCMV antiviral -102, FMDV antiviral inconclusive
COc1cc(NC(=O)CCc2c(C)nc3cc(-c4ccccc4)nn3c2C)cc(OC)c1OC	HCMV antiviral -104 (no result: HCV inh)
N#CC1(Nc2ccc([N+](=O)[O-])cc2)CCCC1	none
Cc1nn(C2CCS(=O)(=O)C2)c(C)c1CN(C)C(=O)c1ccc(Cl)cc1 (stereo unspecified)	none (no result: MARV entry inh, LASV entry inh)
COc1ccccc1NC(=O)COC(=O)Cn1cnc2c1c(=O)n(C)c(=O)n2C	none
CSc1sc(C)cc1C=O	none
Cc1ccc(C)c2c1CCC(=Cc1ccccc1[N+](=O)[O-])C2=O	none (no result: MARV entry inh, HCV inh, LASV entry inh)
C/C(CC1CC(C)OC1=O)=N\NC(N)=S (stereo unspecified)	none (no result: MARV entry inh, LASV entry inh)
C[C@@H]1CN(Cc2ccc3c(c2)CN(Cc2cccc4c2OCO4)CCO3)C[C@H](C)O1	none (no result: MARV entry inh, HCV inh, HCMV antiviral, LASV entry inh)
CC(=O)Nc1nc2ccccc2n1Cc1ccccc1Cl	MARV entry inh inconclusive, HCMV antiviral -96.3, FMDV antiviral inconclusive
COc1ccc(C)cc1S(=O)(=O)N(CC(=O)NCc1ccc(Cl)cc1)Cc1ccccc1	MARV entry inh 23µM, FMDV antiviral inconclusive (no result: HCV inh)
Cc1cc(C)nc(/N=C(\N)Nc2ccc(-c3ccccc3)cc2)n1	MARV entry inh inconclusive, HCV inh 11µM, HCMV antiviral inconclusive, LASV entry inh inconclusive, FMDV antiviral inconclusive
O=[N+]([O-])c1cc([N+](=O)[O-])c2oc(-c3ccccc3)c(Br)c2c1O	MARV entry inh inconclusive, FMDV antiviral inconclusive (no result: HCMV antiviral)
Cc1oc2cc3oc(=O)c(CC(=O)NCc4ccccc4)c(C)c3cc2c1C	none (no result: HCV inh)
O=C(CSc1nnnn1-c1ccc(O)cc1)Nc1cccc(S(=O)(=O)N2CCCC2)c1	MARV entry inh inconclusive, HCV inh inconclusive, HCMV antiviral -72.7, LASV entry inh inconclusive
c1ccc(-c2oc3ncnc(NCCN4CCOCC4)c3c2-c2ccccc2)cc1	MARV entry inh inconclusive, HCV inh inconclusive, HCMV antiviral inconclusive (no result: FMDV antiviral)
Cc1cc(C)cc(OCC(=O)Nc2cccc3cccnc23)c1	none (no result: HCV inh)
Cc1ccc(-c2nc(CN(C)C3CCOCC3)c(C)o2)s1	none (no result: MARV entry inh, LASV entry inh)
O=C(Nc1cccc(Cl)c1)Nc1nnc(-c2ccncc2)s1	MARV entry inh inconclusive, HCV inh inconclusive, HCMV antiviral -97.8, LASV entry inh inconclusive, FMDV antiviral inconclusive
COc1cc2c(cc1NC(=O)c1ccc(C)c([N+](=O)[O-])c1)oc1ccccc12	MARV entry inh inconclusive, HCV inh inconclusive
COc1ccc(-n2c(C)cc(/C=C/c3nc(O)c([N+](=O)[O-])c(=O)[nH]3)c2C)cc1	HCMV antiviral -61
Cc1cccc(NC(=O)CSc2nnnn2C2CCCC2)c1	none
O=C(C1CCCCC1)N1CCOc2ccc(CN3CCN(Cc4ccccn4)CC3)cc2C1	none (no result: MARV entry inh, HCV inh, HCMV antiviral, LASV entry inh)
CCCCCc1ccc(OCCOCCn2c[n+](C)c3ccccc32)c(CCCCC)c1	HCV inh 10µM, FMDV antiviral 25µM (no result: MARV entry inh, HCMV antiviral, LASV entry inh)
COC(=O)[C@@H]1[C@@H](C#N)C2(c3ccccc3-c3ccccc32)N(c2ccc(Cl)cc2)N1C#N	MARV entry inh inconclusive, HCV inh inconclusive, LASV entry inh inconclusive, FMDV antiviral 25µM
Nc1ncn([C@@H]2O[C@H](CO)[C@@H](O)[C@H]2O)c(=O)n1	MARV entry inh inconclusive, HCMV antiviral inconclusive, LASV entry inh 4.1µM
O=C1/C(=C\c2cccc([N+](=O)[O-])c2O)SC(=S)N1Cc1ccccc1	HCMV antiviral -63.6, FMDV antiviral inconclusive (no result: MARV entry inh, LASV entry inh)
O=C(c1csnn1)N1CCC2(CCCN(c3ccc(-c4ccccc4)cc3)C2)CC1	none (no result: MARV entry inh, HCV inh, HCMV antiviral, LASV entry inh)
COc1ccccc1Oc1ccc2c(c1)C(=O)N(c1cccc3ncccc13)C2=O	MARV entry inh inconclusive, HCV inh inconclusive, FMDV antiviral 20µM
NC(=O)C1(N2CCCCC2)CCN(C(=S)Nc2cc(F)cc(F)c2)CC1	HCMV antiviral -64.2
COc1cc2c(cc1OC)CN(c1nc(-c3cccnc3)nc3ccccc13)CC2	MARV entry inh inconclusive, HCV inh 14µM, LASV entry inh inconclusive, FMDV antiviral 16µM
CC(=O)Nc1ccc(Nc2nc(-c3sc(C)nc3C)cs2)cc1	HCV inh inconclusive, LASV entry inh inconclusive, FMDV antiviral 32µM
Cn1c(N)c(C(=O)/C=C/c2ccccc2)c(=O)[nH]c1=O	MARV entry inh inconclusive
CCOc1ccc(-n2c(SCC(=O)Nc3cc(C)on3)nc3c([nH]c4ccccc43)c2=O)cc1	HCV inh 22.4µM (no result: MARV entry inh)
COc1ccccc1NC(=O)CN1CCN(CC(=O)Nc2ccc(OCc3ccccc3)cc2)CC1	MARV entry inh inconclusive, HCMV antiviral inconclusive, LASV entry inh 11µM, FMDV antiviral inconclusive
Cc1ccc(OCc2ccc(C(=O)Nc3cc(C)on3)o2)c([N+](=O)[O-])c1	none (no result: MARV entry inh, LASV entry inh)
CN1CCN(C2Cc3cc(Cl)ccc3Sc3cc(F)ccc32)CC1 (stereo unspecified)	MARV entry inh inconclusive, HCV inh inconclusive, HCMV antiviral -78, LASV entry inh inconclusive, FMDV antiviral inconclusive
NCCCn1c(C(=O)c2ccc(Cl)cc2)c2ccc([N+](=O)[O-])cc2[n+]1[O-]	HCV inh 10µM (no result: MARV entry inh, LASV entry inh)
